Our source for the Potency, outcome and max response values is PubChem BioAssay (NCATS).

In experiment [1] the target is Mitogen-activated protein kinase 10 (Mus musculus) (UniProt Q61831). Kind of experiment: JNK3 AlphaScreen Assay (AID 530; active means well fitted curve in either direction with a large enough effect, not every such curve was filed as active;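 further: kinase came from lysate of stimulated human HepG2 cells; signal reports phosphorylation of biotinylated GST-cJun 1-79 at Ser73 with 10 µM ATP; on the % scale 0 is the no-effect control and ±100 the full control effect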). The method, boiled down: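 Kinase buffer: 20 mM Tris-HCl pH 7.6, 10 mM MgCl2, 1 mM DTT, 0.1 mM Na3VO4, 0.01% Tween-20; ATP 10 uM. Substrate biotin-GST-cJun(1-79), enzyme from activated HepG2 lysates. Detection by Ser73 phospho-antibody AlphaScreen.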
(In general: In Alpha technology, singlet oxygen from a donor bead excites a nearby acceptor bead.)

Experiment [2] can be described thus: Cell Viability - N2a (AID 540).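 Further: cells exposed to compound for 40 h at 37 °C; plate controls were DMSO alone for no effect and tamoxifen control for full effect; nearly all actives have a fitted effect of over 45% in size.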 As to conditions: N2a mouse neuroblastoma cell viability; activity change, negative = cytotoxicity: at 92.2 µM (top of the series). In outline: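 N2a mouse neuroblastoma, 1500 cells/well, 5 hr settle; compound 40 hr, 37 °C; CellTiter-Glo 20 min RT; luminescence; Hill-fit AC50.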
Experiment [3] is described as follows: Cell Viability - Renal Proximal Tubule (AID 545).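 Further: cells exposed to compound for 40 hours; 0% = DMSO only and -100% = 100 µM tamoxifen; nearly all actives have a fitted effect of over 40% in size.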 In outline:
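Primary rat renal proximal tubule cells (1000/well) were treated with compounds for 40 hr at 37 °C in complete medium. Intracellular ATP was measured by CellTiter-Glo luminescence, and AC50 values came from Hill-equation fits of concentration-response data.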

Experiment [4] in a line: Cell Viability - Mesenchymal (AID 546).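 Further: cells exposed to compound for 40 hours before reading; 0% = DMSO only and -100% = 100 µM tamoxifen.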 In outline:
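CellTiter-Glo luminescence (intracellular ATP, 20 min room temperature) after 40 hr compound exposure at 37 °C of 1000 glomerulus-derived human kidney mesenchymal cells/well; AC50 values obtained by fitting qHTS concentration-response data to the Hill equation.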

Experiment [5] in a line: Cellular Toxicity (caspase-3) Mesangial (AID 660).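 Further: combined caspase 3 and 7 activity read by Caspase-Glo luminescence; cells exposed to compound for 16 h before the caspase read.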 In outline:
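Luminescent Caspase-Glo 3/7 readout (aminoluciferin substrate cleavage, 20 min RT) after 16 h compound exposure at 37 °C of normal human mesangial cells. Signal increase normalized between DMSO basal and 100 uM tamoxifen; Hill-equation AC50.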

Experiment [6] in a line: Cellular Toxicity (caspase-3) Renal Proximal Tubule (AID 667).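 Further: cells exposed to compound for 16 hours at 37 °C before detection; 0% = DMSO basal and 100% = 10 µM staurosporine.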 The method, boiled down:
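Primary rat proximal tubule cells, 1000/well, 5 h plating at 37 °C, then compound 16 h at 37 °C. Caspase-Glo 3/7 reagent, 1 h RT, luminescence. Normalized to DMSO (basal) and 10 uM staurosporine (100%); Hill-fit AC50.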

For experiment [7], the target named is Cytochrome P450 3A4 (Homo sapiens) (UniProt P08684). Kind of experiment: qHTS Assay for Inhibitors and Substrates of Cytochrome P450 3A4 (AID 884). Further: on the % scale 0 is the no-effect control and ±100 the full control effect; nearly all actives have a fitted effect of over 50% in size. The method, boiled down:
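Luminescent readout of luciferin produced by CYP3A4 (20 nM) dealkylation of Luciferin-PPXE, 25 uM (its KM). NADPH-driven reaction ran 60 min at RT after 10 min compound preincubation; data scaled to 57 uM ketoconazole as 100% inhibition.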
In general terms: qHTS replaces the single test concentration by a dilution series.

Experiment [8] can be described thus: MultiTox-Fluor Cytotoxicity Assay - LYMP1-001 - Live Cells (AID 947).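 Further: 0% = DMSO only and full inhibition = tetraoctylammonium bromide control.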
Experiment [9] in a line: Cell Viability - LYMP2-005 (AID 967).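 Further: plate controls were DMSO only for no effect and 92 µM tetraoctylammonium bromide control for full effect.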 The method, boiled down:
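CellTiter-Glo luminescence (cellular ATP) read-out; LYMP2-005 lymphoblastoid cells, 2500/well, 5 h pre-incubation, then 24 h compound exposure at 37 C in complete medium. Tetraoctylammonium bromide positive control; AC50 by standard Hill fit.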

Experiment [10] can be described thus: Cell Viability - LYMP2-010 (AID 981).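 Further: cells exposed to compound for 24 hours at 37 °C; on the % scale 0 is the no-effect control and ±100 the full control effect; nearly all actives have a fitted effect of over 55% in size.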 In outline: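 qHTS cytotoxicity, 1536-well: 2500 cells/well, 5 hr settle, 24 hr compound at 37 C, CellTiter-Glo 30 min RT, luminescence read. Decrease in ATP = toxicity; AC50 via standard Hill equation. Positive control tetraoctylammonium bromide.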
Experiment [11] is described as follows: Cell Viability - LYMP2-016 (AID 984).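 Further: cells exposed to compound for 24 hours at 37 °C; on the % scale 0 is the no-effect control and ±100 the full control effect; nearly all actives have a fitted effect of over 55% in size.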 The method, boiled down: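 Human lymphoblastoid cells (LYMP2-016), 2500/well in complete medium, preincubated 5 hr at 37 C, then compound-treated 24 hr at 37 C. Intracellular ATP read by CellTiter-Glo luminescence after 30 min at room temperature; AC50 from Hill-equation concentration-response fits.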
The target of experiment [12] is Vitamin D3 receptor (Homo sapiens) (UniProt P11473). Kind of experiment: qHTS assay for small molecule antagonists of vitamin D receptor signaling (AID 588541; calls by dose curve;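 further: receptor activated by calcitriol during compound treatment; on the % scale 0 is the no-effect control and ±100 the full control effect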). The method, boiled down: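 Antagonist-mode beta-lactamase reporter assay: HEK293T VDR-UAS-bla cells were exposed to titrated compound alongside 1-alpha,25-dihydroxyvitamin D3 at 3 nM final for 16 h. Values were normalized to the 50 nM agonist control and DMSO basal, with IC50 and efficacy from Hill equation fits.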

Experiment [13] is described as follows: qHTS assay for small molecule antagonists of retinoid X receptor alpha signaling (AID 588546).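 Further: cells stimulated with 9-cis-retinoic acid as agonist; on the % scale 0 is the no-effect control and ±100 the full control effect.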 As to conditions: HEK293T RXRa-UAS-bla, beta-lactamase ratio, antagonist mode; measured here: W530 green channel, cytotoxicity proxy. In outline:
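Beta-lactamase reporter inhibition, read as CCF4 fluorescence ratio (ex 405, em 460/530 nm) after 2 h at RT. HEK293T UAS-bla cells, 2500/well, were stimulated with 9-cis-RA at 500 or 100 nM final alongside test compound for 18 h at 37 C.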

Experiment [14] addresses Voltage-gated inwardly rectifying potassium channel KCNH2 (Homo sapiens) (UniProt Q12809). Kind of experiment: qHTS Assay for Small Molecule Inhibitors of the Human hERG Channel Activity (AID 588834).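 Further: top concentration of the series differs between compounds; on the % scale 0 is the no-effect control and ±100 the full control effect; lower thallium flux fluorescence means stronger hERG block; nearly all actives have a fitted effect of over 50% in size.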 In outline:
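In hERG-transduced U2OS cells, dye-loaded for 1 hr at room temperature in dark, test compounds incubated 10 min at 37 °C before thallium stimulation. AC50 values derived by Hill modelling of concentration-response.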

A short description of experiment [15]: qHTS assay for small molecule disruptors of the mitochondrial membrane potential - 1 hr assay (AID 651754; calls by dose curve; further: on the % scale 0 is the no-effect control and ±100 the full control effect; nearly all actives have a fitted effect of over 35% in size). The method, boiled down: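 Read-out: dye fluorescence at 490 nm ex/535 nm em (monomers) and 540 nm ex/590 nm em (aggregates) in HepG2 cells. Compound exposure 1 hr at 37C, followed by 30 min dye loading.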
A short description of experiment [16]: qHTS assay for cell viability of HEK293 cells (AID 743288). Further: on the % scale 0 is the no-effect control and ±100 the full control effect; nearly all actives have a fitted effect of over 50% in size. As to conditions: ATP luminescence (CellTiter-Glo), 18 h, stronger effect = lower value. The method, boiled down: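 After 18 h compound exposure at 37 C, parental HEK293 cells (2,000/well) are lysed with CellTiter-Glo and luminescence is read following 30 min at room temperature.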
The target in experiment [17] is Nuclear receptor subfamily 1 group I member 2 (Rattus norvegicus) (UniProt Q9R1A7). Kind of experiment: qHTS assay for small molecule activators of the rat pregnane X receptor (rPXR) signaling pathway (AID 651751; call rule not given here; further: 0% is about no effect). As to conditions: rPXR reporter cells, luciferase (One-Glo), 24 h.
The nature of experiment [18]: qHTS assay for small molecule activators of the human pregnane X receptor (PXR) signaling pathway (AID 720659; call rule not given here; further: 0% is about no effect).
A short description of experiment [19]: Cell Viability - HUV-EC-C (AID 542).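 Further: cells exposed to compound for 40 hours; on the % scale 0 is the no-effect control and ±100 the full control effect; nearly all actives have a fitted effect of over 35% in size.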 In outline:
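Luminescent ATP read-out (CellTiter-Glo, 20 min room temperature) after 40 hr compound treatment of HUV-EC-C cells at 37 °C. Concentration-response data fitted with the standard Hill equation to give AC50; tamoxifen and doxorubicin served as positive controls.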

The nature of experiment [20]: Cell Viability - LYMP2-024 (AID 988).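 Further: plate controls were DMSO only for no effect and 92 µM tetraoctylammonium bromide for full effect; nearly all actives have a fitted effect of over 60% in size.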 In outline:
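ATP-based luminescence (CellTiter-Glo, 30 min RT) after 24 h compound exposure at 37 C of 2500 lymphoblastoid cells/well; decrease in ATP taken as cytotoxicity. qHTS concentration-response fitted to standard Hill equation for AC50.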

Inconclusive results are not listed. Calls of active or inactive are those of the source. Unless noted, the call rests on the fitted dose curve; in most records, active means well fitted curve in the direction sought with a large enough effect; inconclusive means small, poorly fitted or top-dose-only effect, or another doubt; inactive means no such curve, though single readings can be large; an effect the other way counts as inactive or inconclusive.

Chain of Nuclear receptor subfamily 1 group I member 2 (Rattus norvegicus) (Q9R1A7 whole entry, looked up): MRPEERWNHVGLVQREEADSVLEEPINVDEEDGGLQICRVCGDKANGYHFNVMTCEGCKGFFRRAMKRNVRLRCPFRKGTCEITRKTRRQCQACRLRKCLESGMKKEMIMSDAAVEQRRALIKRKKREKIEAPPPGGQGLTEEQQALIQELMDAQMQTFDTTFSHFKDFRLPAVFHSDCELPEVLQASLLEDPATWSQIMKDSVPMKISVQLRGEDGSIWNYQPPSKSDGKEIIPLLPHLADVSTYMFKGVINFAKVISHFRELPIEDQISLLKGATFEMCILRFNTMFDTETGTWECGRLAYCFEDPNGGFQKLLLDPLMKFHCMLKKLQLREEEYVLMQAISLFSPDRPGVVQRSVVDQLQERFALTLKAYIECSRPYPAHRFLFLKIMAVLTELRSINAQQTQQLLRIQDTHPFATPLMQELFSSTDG
Chain of Vitamin D3 receptor (Homo sapiens) (P11473 whole entry, looked up): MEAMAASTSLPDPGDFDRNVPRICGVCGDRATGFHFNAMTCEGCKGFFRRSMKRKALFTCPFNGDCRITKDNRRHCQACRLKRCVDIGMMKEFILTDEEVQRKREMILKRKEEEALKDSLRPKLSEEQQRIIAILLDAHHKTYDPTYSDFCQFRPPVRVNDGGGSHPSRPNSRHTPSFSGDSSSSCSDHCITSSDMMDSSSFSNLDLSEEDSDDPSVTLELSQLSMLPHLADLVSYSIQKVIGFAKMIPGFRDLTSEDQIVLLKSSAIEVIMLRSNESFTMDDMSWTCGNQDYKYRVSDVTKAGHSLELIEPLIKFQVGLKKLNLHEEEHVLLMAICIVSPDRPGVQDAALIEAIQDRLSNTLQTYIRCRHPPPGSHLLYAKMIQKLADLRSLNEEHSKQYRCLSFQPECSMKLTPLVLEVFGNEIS
Chain of Voltage-gated inwardly rectifying potassium channel KCNH2 (Homo sapiens) (Q12809 whole entry, looked up): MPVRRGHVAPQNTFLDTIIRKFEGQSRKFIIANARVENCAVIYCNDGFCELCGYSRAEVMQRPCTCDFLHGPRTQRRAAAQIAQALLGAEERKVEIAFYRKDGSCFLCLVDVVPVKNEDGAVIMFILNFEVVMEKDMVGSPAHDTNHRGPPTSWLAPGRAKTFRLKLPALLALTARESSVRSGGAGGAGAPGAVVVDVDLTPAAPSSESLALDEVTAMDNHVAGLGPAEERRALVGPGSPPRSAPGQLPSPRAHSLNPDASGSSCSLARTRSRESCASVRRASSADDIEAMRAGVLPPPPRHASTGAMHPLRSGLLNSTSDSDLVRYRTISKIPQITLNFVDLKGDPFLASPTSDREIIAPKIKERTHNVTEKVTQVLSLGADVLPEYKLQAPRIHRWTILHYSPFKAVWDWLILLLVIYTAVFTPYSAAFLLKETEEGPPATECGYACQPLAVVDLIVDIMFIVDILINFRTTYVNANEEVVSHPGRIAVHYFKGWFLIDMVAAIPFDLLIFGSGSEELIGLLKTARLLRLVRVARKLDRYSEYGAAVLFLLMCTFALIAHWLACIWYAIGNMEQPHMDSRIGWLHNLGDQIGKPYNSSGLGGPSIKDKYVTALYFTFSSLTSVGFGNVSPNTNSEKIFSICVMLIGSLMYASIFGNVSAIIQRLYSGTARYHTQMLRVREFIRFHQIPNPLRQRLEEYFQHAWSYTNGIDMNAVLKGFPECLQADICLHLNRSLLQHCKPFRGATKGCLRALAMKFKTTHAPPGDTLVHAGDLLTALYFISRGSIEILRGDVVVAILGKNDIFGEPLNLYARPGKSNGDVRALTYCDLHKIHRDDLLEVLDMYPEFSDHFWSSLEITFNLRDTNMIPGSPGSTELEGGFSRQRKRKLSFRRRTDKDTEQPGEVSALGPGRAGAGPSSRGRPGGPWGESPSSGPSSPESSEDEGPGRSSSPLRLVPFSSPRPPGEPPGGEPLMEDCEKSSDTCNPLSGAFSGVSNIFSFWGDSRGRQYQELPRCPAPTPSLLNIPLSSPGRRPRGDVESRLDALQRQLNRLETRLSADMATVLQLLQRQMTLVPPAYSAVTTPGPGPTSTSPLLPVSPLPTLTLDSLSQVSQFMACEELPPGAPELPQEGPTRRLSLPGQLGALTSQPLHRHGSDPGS
Chain of Cytochrome P450 3A4 (Homo sapiens) (P08684 whole entry, looked up): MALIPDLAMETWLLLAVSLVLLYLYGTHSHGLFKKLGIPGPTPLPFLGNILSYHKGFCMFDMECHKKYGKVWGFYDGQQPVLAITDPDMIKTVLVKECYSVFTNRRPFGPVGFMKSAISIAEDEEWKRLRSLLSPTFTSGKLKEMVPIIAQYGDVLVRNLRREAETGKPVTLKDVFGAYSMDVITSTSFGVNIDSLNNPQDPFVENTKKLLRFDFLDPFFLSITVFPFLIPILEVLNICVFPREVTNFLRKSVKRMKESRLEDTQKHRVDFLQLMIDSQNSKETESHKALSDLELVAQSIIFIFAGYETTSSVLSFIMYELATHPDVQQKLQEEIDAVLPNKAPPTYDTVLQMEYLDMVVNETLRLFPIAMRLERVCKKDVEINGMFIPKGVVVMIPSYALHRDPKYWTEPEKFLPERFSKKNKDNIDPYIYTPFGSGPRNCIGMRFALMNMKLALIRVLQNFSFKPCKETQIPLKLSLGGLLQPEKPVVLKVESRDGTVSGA

For `Cc1cnc[nH]1`, the Potency result in experiment [1], in experiment [2], in [4], in experiment [7], in experiment [9] and in [10] was “inactive” each time. Besides, the Potency result in experiment [11], in experiment [14] and in [15] was “inactive” each time. Moreover, the molecule was classed as inactive in experiment [3], in experiment [5], in experiment [6], in experiment [8], in [12] and in experiment [18]. In addition, the max response in [13] was -10.6%; in experiment [16], -9.96% (inactive); in [17], -5.24% (inactive).
Regarding `CCOC(=O)C1OC1(C)c1ccccc1` (stereo not drawn), the Potency entry in [1], in experiment [2], in [19], in experiment [7], in experiment [9] and in [10] was “inactive” throughout. The Potency entry in [20], in experiment [14] and in experiment [15] was “inactive” each time. For the same molecule, the result in experiment [3], in [6] and in experiment [8] was inactive. For the same molecule, the max response is 1.36% in experiment [13], 7.29% (inactive) in [16] and -3.02% (inactive) in [17].
In the case of `NNC(N)=S`, the Potency entry in experiment [1], in experiment [2], in experiment [19], in [4], in experiment [7] and in [9] was “inactive” in each case. Further, the Potency result in experiment [10], in experiment [11], in experiment [20], in experiment [14] and in experiment [15] was “inactive” throughout. The result in experiment [3], in [6], in experiment [8], in experiment [12] and in [18] was inactive. For the same molecule, the max response in [13] was 6.4%; in experiment [16], 1.66% (inactive); in experiment [17], 0.379% (inactive).
Take `Cc1cc(Cl)ccc1O`: the Potency result in experiment [1], in [2], in experiment [19], in experiment [4], in [7] and in [9] was “inactive” each time. The Potency result in experiment [10], in [11], in experiment [20], in [14] and in experiment [15] was “inactive” throughout. The molecule was called inactive in experiment [5], in [6], in experiment [8], in [12] and in [18]. The values for the max response in experiment [13], in experiment [16] and in [17] were -5.47%, -5.93% (inactive) and -0.864% (inactive), respectively.
For the molecule `O=S(=O)(O)F`, the Potency result in [1], in [2], in experiment [4], in [7], in experiment [9] and in [10] was “inactive” throughout. For the same molecule, the Potency entry in experiment [11], in experiment [20], in experiment [14] and in experiment [15] was “inactive” throughout. For the same molecule, the molecule was classed as inactive in experiment [3], in experiment [5], in experiment [6], in [8], in [12] and in experiment [18]. Moreover, the max response in experiment [13] is -2.92%; in experiment [16], -2.74% (inactive); in experiment [17], 0.583% (inactive).
On to `N#CCc1ccccc1`, for which the Potency entry in experiment [1], in experiment [2], in [19], in experiment [4], in [7] and in experiment [9] was “inactive” in each case. The Potency entry in experiment [10], in experiment [11], in [14] and in experiment [15] was “inactive” in each case. Besides, the molecule was classed as inactive in experiment [3], in experiment [5], in experiment [6], in [8], in experiment [12] and in experiment [18]. Besides, the max response is -0.865% in [13], -1.92% (inactive) in experiment [16] and 1.21% (inactive) in experiment [17].
As for `COc1ccccc1N`, the Potency entry in [1], in experiment [2], in [19], in [4], in experiment [7] and in experiment [10] was “inactive” throughout. In addition, the Potency result in experiment [11], in [20], in experiment [14] and in [15] was “inactive” each time. Also, the outcome in experiment [3], in experiment [5], in experiment [6], in experiment [8] and in experiment [18] was inactive. Further, the max response in experiment [16] was -0.892% (inactive); in experiment [17], 20.9% (inactive).
On to `Cc1ccccc1[N+](=O)[O-]`, for which the Potency entry in experiment [1], in [2], in experiment [19], in experiment [4], in [7] and in experiment [9] was “inactive” in each case. The Potency result in experiment [10], in experiment [11], in experiment [20] and in [14] was “inactive” in each case. For the same molecule, the molecule was called inactive in [6], in experiment [8], in experiment [12] and in experiment [18]. Moreover, the max response is -5.55% in [13], 6.42% (inactive) in experiment [16] and -2.44% (inactive) in experiment [17].
